Data from PubChem BioAssay.

target: Albumin (Bos taurus) (UniProt P02769); test: bovine serum albumin binders on microarray, profiling panel, artefact control for SMM control protein annotation, biochemical, small-molecule microarray, Alexa647 label, 635/667 nm fluorescence (AID 1118); settings: BSA-A647 binding, fluorescence 635 nm, higher = more signal;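 further: score merges 667 nm emission intensity and signal-to-noise per printed compound spot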
Sequence (P02769 whole entry, looked up): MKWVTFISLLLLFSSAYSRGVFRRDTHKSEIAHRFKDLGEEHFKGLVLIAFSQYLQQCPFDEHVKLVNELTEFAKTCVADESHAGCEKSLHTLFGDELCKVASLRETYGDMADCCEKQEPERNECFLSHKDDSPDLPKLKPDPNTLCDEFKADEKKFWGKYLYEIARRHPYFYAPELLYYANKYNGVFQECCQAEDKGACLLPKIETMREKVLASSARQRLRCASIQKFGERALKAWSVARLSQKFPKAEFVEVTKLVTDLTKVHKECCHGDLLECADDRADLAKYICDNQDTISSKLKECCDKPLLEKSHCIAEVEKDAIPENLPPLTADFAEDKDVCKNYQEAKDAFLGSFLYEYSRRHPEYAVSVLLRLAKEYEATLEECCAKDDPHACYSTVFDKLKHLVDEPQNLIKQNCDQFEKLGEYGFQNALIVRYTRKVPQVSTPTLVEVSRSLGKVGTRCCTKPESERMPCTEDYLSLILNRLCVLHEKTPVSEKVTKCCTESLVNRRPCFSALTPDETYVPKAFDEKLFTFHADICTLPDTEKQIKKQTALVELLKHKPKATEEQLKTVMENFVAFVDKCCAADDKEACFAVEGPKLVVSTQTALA

Question: With CCOC(=O)C1=CC[C@@H](c2ccccc2)N(S(=O)(=O)c2ccc(C)cc2)[C@@H]1C#N as the compound, how does the composite z-score read?
Answer: Its composite z-score is 0.118.

Question: Which composite z-score does the source give for C=CCN1C(=O)[C@]2(O[C@H](CCO)[C@@H]([Si](C)(C)c3ccc(OC)cc3)[C@@H]2C)c2cc(N3C(=O)c4ccccc4Oc4ccccc43)ccc21 here?
Answer: The composite z-score was 0.493.

Question: Which composite z-score does the source give for C=CCOC(=O)[C@H]1[C@@H]2C(=O)O[C@@H](c3ccccc3)[C@@H](c3ccccc3)N2[C@@H](c2ccc(OCCOC(=O)[C@H]3C[C@H]4C(=O)NCC(=O)N4[C@H]3c3ccc(O)cc3)cc2)[C@]12C(=O)Nc1ccccc12 here?
Answer: Its composite z-score is -0.501.

Question: With C=CCOC(=O)[C@H]1[C@@H]2C(=O)O[C@@H](c3ccccc3)[C@@H](c3ccccc3)N2[C@@H](c2ccc(OCCOC(=O)[C@@H]3C[C@@H]4C(=O)N[C@@H](Cc5ccccc5)C(=O)N4[C@@H]3c3ccc(O)cc3)cc2)[C@]12C(=O)Nc1ccc(I)cc12 as the compound, how does the composite z-score read?
Answer: Its composite z-score is -0.257.

Question: Which composite z-score does the source give for CC(C)[Si](C#Cc1ccccc1)(O[C@H](c1ccccc1)c1cn(Cc2ccccc2)nn1)C(C)C here?
Answer: Its composite z-score is 0.939.

Question: O=C(NCCN1CCOCC1)[C@@H]1c2ccccc2C(=O)N(CC23CC4CC(CC(C4)C2)C3)[C@H]1c1ccc(CO)cc1 was tested. Which composite z-score did it give?
Answer: Its composite z-score is 0.974.

Question: Which composite z-score does the source give for O=C1O[C@@H](c2ccccc2)[C@@H](c2ccccc2)N2[C@@H](c3ccccc3OCCO)[C@]3(C(=O)Nc4ccc(C#CC5(O)CCCCCC5)cc43)[C@@H](C(=O)N3CCCCCCC3)[C@H]12 here?
Answer: The composite z-score was -0.411.

Question: CCOC(=O)C[C@H]1[C@H](OC(=O)c2ccc(-c3ccccc3)cc2)[C@@H](NC(=O)C2CCCCC2)c2cc(OCCCO)ccc2N1C(=O)Cc1ccc(OC)cc1 was tested. Which composite z-score did it give?
Answer: Its composite z-score is 0.561.

Question: With C=CCC(OC(C)=O)[C@@H]1[C@@H](N(Cc2cccc3ccccc23)C(=O)c2ccc(C)cc2)c2cc(OCCCO)ccc2N1C(=O)Cc1ccc2ccccc2c1 (stereo partly specified) as the compound, how does the composite z-score read?
Answer: Its composite z-score is 0.706.

Question: How did the composite z-score turn out when COC(=O)C1(CC(C)C)C=C2C(=C(C)C(=O)C2C)CN1 (stereo unspecified) was run?
Answer: The composite z-score was -0.293.

Question: Which composite z-score does the source give for COC(=O)[C@@]1(Cc2ccc(F)cc2)[C@H]2c3cc(C(=O)N4CCCC4)n(C[C@H](O)CO)c3C[C@H]2CN1C(=O)c1ccccc1 here?
Answer: The composite z-score was 1.13.

Question: With COC(=O)C(CC#Cc1ccc2c(c1)[C@]1(C(=O)N2)[C@H](C(=O)NC[C@H](O)c2ccccc2)[C@H]2C(=O)O[C@H](c3ccccc3)[C@H](c3ccccc3)N2[C@@H]1c1ccc(O)cc1)C(=O)OC as the compound, how does the composite z-score read?
Answer: Its composite z-score is 0.41.

Question: CC(C)c1ccc(NN2C(C(O)C3CCCCC3)C=CC3C(=O)N(c4ccccc4)C(=O)C32)cc1 (stereo unspecified) was tested. Which composite z-score did it give?
Answer: The composite z-score was 0.98.

Question: For CN(C)C(=O)[C@]1(CCS(=O)(=O)c2ccccc2)N=C(c2ccc(OCCCO)cc2)O[C@@H]1c1ccccc1CN=[N+]=[N-], which composite z-score is on record?
Answer: Its composite z-score is 0.955.

Question: How did the composite z-score turn out when COc1ccc(C(=O)Nc2cccc(CN3C(=O)[C@]4(O[C@H](CC(=O)N(CCO)Cc5ccccc5)[C@@H]([Si](C)(C)c5ccc(OC)cc5)[C@@H]4C)c4ccccc43)c2)cc1 was run?
Answer: The composite z-score was -0.211.

Question: How did the composite z-score turn out when C=CCNC(=O)[C@@H]1[C@H]2C(=O)O[C@H](c3ccccc3)[C@H](c3ccccc3)N2[C@H](c2ccc(O)cc2)[C@@]12C(=O)N(C(=O)OCCOC)c1ccc(C#CCC(C(=O)OC)C(=O)OC)cc12 was run?
Answer: The composite z-score was 0.366.

Question: C=CCNC(=O)[C@H]1[C@@H]2C(=O)O[C@@H](c3ccccc3)[C@@H](c3ccccc3)N2[C@@H](c2ccc(OCCO)cc2)[C@]12C(=O)N(C(=O)OCCOC)c1ccc(C#CCNC(N)=O)cc12 was tested. Which composite z-score did it give?
Answer: Its composite z-score is 0.452.

Question: COC(=O)[C@@]1(Cc2ccc(OC)cc2)[C@@H]2[C@@H](CC(=O)[C@H]2CC(=O)C(=O)N(C)C)CN1C(=O)c1ccccc1 was tested. Which composite z-score did it give?
Answer: The composite z-score was 0.964.

Question: How did the composite z-score turn out when CC(C)N1C(=O)[C@@]2(Cc3ccccc31)c1ccccc1C(=O)N(Cc1ccccc1C(F)(F)F)[C@H]2c1ccc(CO)cc1 was run?
Answer: Its composite z-score is -0.832.

Question: COc1ccc(C#Cc2ccc3c(c2)[C@]2(C(=O)N3)[C@H](c3ccccc3OCCO)N3[C@H](c4ccccc4)[C@H](c4ccccc4)OC(=O)[C@H]3[C@@H]2C(=O)NC[C@H](O)c2ccccc2)cc1 was tested. Which composite z-score did it give?
Answer: Its composite z-score is 0.579.

Question: O=C1O[C@H](c2ccccc2)[C@H](c2ccccc2)N2[C@H]1[C@@H](C(=O)O)[C@]1(C(=O)Nc3ccccc31)[C@H]2c1ccc(OCCO)cc1 was tested. Which composite z-score did it give?
Answer: Its composite z-score is 1.03.

Question: How did the composite z-score turn out when Cc1ccc(S[C@]2(C(=O)NCCN3CCOCC3)CC(=O)N(C(C)C)[C@@H]2c2ccc(CO)cc2I)cc1 was run?
Answer: The composite z-score was -0.233.

Question: Which composite z-score does the source give for COc1ccc([Si](C)(C)[C@H]2[C@H](CC(=O)N(CCO)Cc3ccccc3)O[C@@]3(C(=O)N(c4ccccc4)c4ccccc43)[C@@H]2C)cc1 here?
Answer: The composite z-score was 0.504.

Question: With CN1C(=O)C2C=CC(C(O)c3ccc(I)cc3)N(N(c3ccccc3)c3ccccc3)C2C1=O (stereo unspecified) as the compound, how does the composite z-score read?
Answer: Its composite z-score is 0.626.

Question: How did the composite z-score turn out when C=CCC(OC(C)=O)[C@@H]1[C@@H](N(Cc2ccc(-c3ccccc3)cc2)C(=O)Cc2ccc(OC)cc2)c2cc(OCCCO)ccc2N1C(=O)Cc1ccc(OC)cc1 (stereo partly specified) was run?
Answer: Its composite z-score is -0.0621.

Question: Which composite z-score does the source give for Cc1ccc(S[C@]2(C(=O)NC(C)C)CC(=O)N(Cc3ccccc3)[C@@H]2c2ccc(CO)cc2)cc1 here?
Answer: The composite z-score was 0.161.

Question: How did the composite z-score turn out when C=CCNC(=O)[C@H]1[C@@H]2C(=O)O[C@@H](c3ccccc3)[C@@H](c3ccccc3)N2[C@@H](c2ccc(OCCO)cc2)[C@]12C(=O)N(C(=O)OCCOC)c1ccc(C#CCC(C(=O)OC)C(=O)OC)cc12 was run?
Answer: The composite z-score was 0.738.

Question: Which composite z-score does the source give for CCCCCN1CC=CC23O[C@@H]4/C=C\CCCOC(=O)C4[C@H]2C(=O)N(CCO)[C@@H]3C1=O (stereo partly specified) here?
Answer: Its composite z-score is 0.73.

Question: How did the composite z-score turn out when CN1C2C=C(c3ccc(CO)cc3)C(C3C(=O)N(C(N)=O)C(=O)C32)C1C1CC1 (stereo unspecified) was run?
Answer: The composite z-score was -0.43.

Question: For Cc1ccc(S(=O)(=O)N2[C@@H](c3ccccc3)C(C(=O)O)=C[C@H]2C(C)(C)C)cc1, which composite z-score is on record?
Answer: Its composite z-score is 1.

Question: How did the composite z-score turn out when C=C(C(=O)CC[C@@H](OC(=O)c1ccccc1-c1ccccc1C(=O)O)c1ccc(CO)o1)C(C)C was run?
Answer: The composite z-score was -0.41.

Question: How did the composite z-score turn out when COC(=O)[C@@]1(Cc2ccc(F)cc2)[C@@H]2C(=CC(=O)[C@H]2CC(=O)C(=O)N2CCCC2)CN1C(=O)c1ccccc1 was run?
Answer: Its composite z-score is 1.02.

Question: With COC(=O)C(CC#Cc1ccc2c(c1)[C@]1(C(=O)N2)[C@H](C(=O)N2CCCCCCC2)[C@H]2C(=O)O[C@H](c3ccccc3)[C@H](c3ccccc3)N2[C@@H]1c1ccc(OCCO)cc1)C(=O)OC as the compound, how does the composite z-score read?
Answer: Its composite z-score is 0.844.

Question: How did the composite z-score turn out when C=CC[C@H](OC(=O)Nc1ccc(SC)cc1)c1ccc(O)c(F)c1 was run?
Answer: Its composite z-score is 0.333.

Question: With Cc1cccc([C@H]2C[C@H]3C(Br)=C[C@@]2(CO)C(=O)[C@]32CO2)c1 as the compound, how does the composite z-score read?
Answer: Its composite z-score is -0.155.

Question: For C=C(CCCC)C(=O)CC[C@H](OC(=O)c1ccccc1-c1ccccc1C(=O)O)c1cccc(OCCO)c1, which composite z-score is on record?
Answer: The composite z-score was 0.314.
